# Test results taken from PubChem BioAssay AID1456 (Vanderbilt High Throughput Screening Facility, 2008).
# Hit rate of the full screen: of about 190,000 compounds, about 4,100 (2.2%) were called active.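 How the source made its calls: active means thallium flux slope and its plate-corrected score both differing from the plate sample mean at a set confidence after two filtering rounds, in either direction; inactive means the rest.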 Only a selection was taken, and actives are over-represented in it overall.
# Biological target: Solute carrier family 12 member 5 (Homo sapiens) (UniProt Q9H2X9)
# Assay: KCC2 cotransporter modulators, thallium flux, primary screen, cell-based, HEK293 KCC2, FluoZin-2 fluorescence, MLSMR (AID 1456);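 further: slope of fluorescence scaled to starting intensity during 10 to 20 s after thallium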
# Settings: KCC2 cells, thallium flux FluoZin-2 fluorescence; at 10 µM
# Sequence of Solute carrier family 12 member 5 (Homo sapiens) (Q9H2X9 whole entry, looked up): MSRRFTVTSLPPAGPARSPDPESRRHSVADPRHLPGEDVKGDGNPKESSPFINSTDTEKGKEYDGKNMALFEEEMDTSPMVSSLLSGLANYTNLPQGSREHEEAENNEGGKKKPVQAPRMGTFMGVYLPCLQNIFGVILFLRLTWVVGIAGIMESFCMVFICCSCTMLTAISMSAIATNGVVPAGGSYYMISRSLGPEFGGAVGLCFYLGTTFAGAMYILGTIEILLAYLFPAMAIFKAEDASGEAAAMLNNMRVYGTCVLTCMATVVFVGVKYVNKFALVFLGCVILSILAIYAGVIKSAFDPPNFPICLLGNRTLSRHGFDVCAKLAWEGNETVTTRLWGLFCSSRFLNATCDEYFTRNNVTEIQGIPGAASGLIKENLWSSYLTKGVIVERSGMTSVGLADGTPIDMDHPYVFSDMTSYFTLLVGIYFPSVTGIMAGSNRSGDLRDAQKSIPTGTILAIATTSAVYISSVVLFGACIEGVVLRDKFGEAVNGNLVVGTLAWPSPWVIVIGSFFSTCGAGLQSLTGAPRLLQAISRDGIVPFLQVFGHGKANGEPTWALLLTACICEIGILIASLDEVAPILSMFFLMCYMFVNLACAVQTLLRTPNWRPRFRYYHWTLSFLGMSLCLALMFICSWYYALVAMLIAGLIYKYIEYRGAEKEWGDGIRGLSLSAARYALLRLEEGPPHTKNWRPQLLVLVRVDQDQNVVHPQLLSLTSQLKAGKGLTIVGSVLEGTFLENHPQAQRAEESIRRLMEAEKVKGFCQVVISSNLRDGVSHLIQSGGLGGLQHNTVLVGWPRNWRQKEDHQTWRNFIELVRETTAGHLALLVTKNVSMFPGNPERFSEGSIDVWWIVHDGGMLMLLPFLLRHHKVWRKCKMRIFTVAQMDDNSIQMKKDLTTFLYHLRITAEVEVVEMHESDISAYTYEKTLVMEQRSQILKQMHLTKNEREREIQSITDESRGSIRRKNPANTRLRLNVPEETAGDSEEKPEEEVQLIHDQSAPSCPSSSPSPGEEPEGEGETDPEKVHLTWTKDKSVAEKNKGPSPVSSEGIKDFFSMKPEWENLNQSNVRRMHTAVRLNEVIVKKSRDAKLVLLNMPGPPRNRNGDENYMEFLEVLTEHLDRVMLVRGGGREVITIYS
row,Structure (SMILES),B-score of Tl+ flux slope (higher = more flux/activation; lower = inhibition)
1,c1ccc(C2c3[nH]c4ccccc4c3CCN2Cc2cccn2-c2cccnc2)nc1 (stereo not drawn),-1.15 (inactive)
2,CCN(CC)c1ccc(NC(=O)C2CCC(CNc3c(N4CCCC4)c(=O)c3=O)CC2)c(C)c1 (stereo not drawn),1.27 (inactive)
3,Cc1cc(C)cc(NS(=O)(=O)c2ccc(F)cc2)c1,-0.00878 (inactive)
4,CCN(CC)S(=O)(=O)c1cccc(-c2n[nH]c(=S)n2/N=C/c2ccc(C(=O)OC)cc2)c1,2.87 (active)
5,Cc1ccc(C(O)P(=O)(OC(C)C)c2ccc(N(C)C)cc2)cc1 (stereo not drawn),0.0994 (inactive)
6,O=C(O)c1ccccc1C(=O)Nc1ccccc1[N+](=O)[O-],-0.0678 (inactive)
7,Cc1cc(C)cc(N(CC(=O)NCCSCc2ccco2)S(C)(=O)=O)c1,-0.0202 (inactive)
8,CCc1ccc(NC(=O)N[C@H](C(=O)O)C(C)CC)cc1 (stereo partly drawn),1.5 (inactive)
9,O=C1c2ccccc2NC(c2ccc(-c3cccc(Cl)c3)o2)N1O (stereo not drawn),35 (active)
10,Cc1ccc(C(=O)NNC2=Nc3cc([N+](=O)[O-])ccc3OC2)cc1,0.865 (inactive)
11,COc1ccc(NC(=O)c2ccccc2[N+](=O)[O-])cc1OC,4.22 (active)
12,Cc1cc(C)n(-c2nc(SCC(=O)N3CCCC3)c3c4c(sc3n2)CCCC4)n1,0.509 (inactive)
13,S=C(NCc1ccc(Cl)cc1)NC1CCCCC1,-1.07 (inactive)
14,CCCc1ccc(OCC(=O)NNC(=S)NC(=O)c2ccco2)cc1,28.4 (active)
15,Cn1c(=O)cc(OCC(=O)N2CCN(c3ccccc3F)CC2)c2ccccc21,-0.0376 (inactive)
16,O=C(CSc1nc2ccccc2o1)N/N=C/c1ccccc1C(=O)O,0.867 (inactive)
17,Nc1nc(NCC2CCCO2)nc(Nc2ccccc2F)c1[N+](=O)[O-] (stereo not drawn),0.249 (inactive)
18,Cc1ccc(-c2noc(CN3CCN(Cc4ccccc4)CC3)n2)cc1,-2.45 (active)
19,COc1ccc(Oc2c(Cl)cnn(-c3ccccc3)c2=O)cc1,-3.99 (active)
20,CCN(CC)CCCN=Cc1c(O)n(-c2ccc(C)cc2)c(=O)c2ccccc12,-0.624 (inactive)
21,COc1ccc(C(=O)NN(C)c2nc(-c3ccccc3)cc(C)c2S(C)(=O)=O)cc1,-2.92 (active)
22,NC(=O)N/N=C\c1cccs1,0.148 (inactive)
23,CCOC(=O)c1nnn2c1nc(N1CCN(c3ccccc3)CC1)c1ccccc12,-2.78 (inactive)
24,Cc1nc2ccccc2n1CC(=O)N/N=C/c1cccs1,0.629 (inactive)
25,Cn1c(CCC(=O)Nc2ccccc2F)nnc1SCC(=O)Nc1ccccc1Cl,-0.846 (inactive)

row,Structure (SMILES),B-score of Tl+ flux slope (higher = more flux/activation; lower = inhibition)
1,CC1(C)CC(CNCCC(c2ccc(F)cc2)c2ccco2)CCO1 (stereo not drawn),-2.25 (inactive)
2,COc1ccc(-c2onc(C)c2-c2ccc3c(c2)OCCO3)c(O)c1,0.0687 (inactive)
3,O=C(CNC(=O)c1ccco1)OCC(=O)c1ccccc1,7.3 (active)
4,COc1ccc(/C=C(/CC(=O)Nc2ccc(C)cc2)c2nc3ccccc3s2)cc1,-0.666 (inactive)
5,O=C(Nc1cc(C(F)(F)F)ccc1Cl)C(=O)N1CCCCC1,0.245 (inactive)
6,O=C(NN1C(=O)C2C(C1=O)C1C=CC2C12CC2)c1ccccc1Cl (stereo not drawn),0.716 (inactive)
7,S=c1nc(C23CC4CC(CC(C4)C2)C3)nc2sccn12,2.46 (inactive)
8,COc1ccc(OCc2cccc(C(=O)N3CCCC3)c2)cc1,0.115 (inactive)
9,CCOC(=O)c1ccc(N=C2SC(C(=O)NC)CC(=O)N2CCc2ccccc2)cc1 (stereo not drawn),0.234 (inactive)
10,Cc1cccc(NC(=S)Nc2ccc(Br)cc2)c1,0.311 (inactive)
11,O=C1CCCCC1C(=O)c1ccccc1 (stereo not drawn),0.304 (inactive)
12,COc1ccc(CCNC(=O)C(=O)NCC2CCNCC2)cc1OC,0.52 (inactive)
13,COc1ccc(Cl)cc1C(=O)NNC(=S)NC(=O)/C=C/c1ccco1,28.5 (active)
14,CCC(C)N1C(=S)SC(C)(C)C1N(O)C(=O)NC1CCCCC1 (stereo not drawn),0.793 (inactive)
15,O=C(CSc1nnc(-c2cccs2)n1Cc1ccccc1)N1CCc2ccccc2C1,-5.7 (active)
16,O=C(CCn1c(=S)[nH]c2ccccc2c1=O)NCCCN1CCCC1=O,-0.0162 (inactive)
17,COc1cc(CN2CCN(Cc3ccc(C)cc3)CC2)c([N+](=O)[O-])cc1OC,-0.767 (inactive)
18,COC(=O)CSc1ncnc2c1cnn2-c1ccc(C)cc1C,0.528 (inactive)
19,Cn1c2ccccc2c2cc(/C=C(\NC(=O)c3ccccc3)C(=O)NCC(=O)O)ccc21,0 (inactive)
20,CCc1ccc(CCC(=O)Nc2ccc(S(N)(=O)=O)cc2)o1,1.49 (inactive)
21,C#CCNC(=O)C1=C[C@@H](c2ccccc2)[C@H](CCCO)[C@@H](OCC)O1,0.698 (inactive)
22,COc1ccc(/C=C/C(=O)c2cc(Br)ccc(=O)c2O)cc1,22.3 (active)
23,COc1ccc2[nH]c(=O)c(CNc3ccc(C)c(C)c3)cc2c1,0.158 (inactive)
24,COc1ccc(CCNC(=O)CSc2nc3[nH]ncc3c(=O)n2-c2cccc(C(F)(F)F)c2)cc1OC,1.1 (inactive)
25,COc1cccc(NC(=O)c2ccc(S(=O)(=O)N(C)C)cc2)c1,1.09 (inactive)

row,Structure (SMILES),B-score of Tl+ flux slope (higher = more flux/activation; lower = inhibition)
1,S=C(Cc1ccc(Cl)cc1)N1CCOCC1,0.203 (inactive)
2,Cc1ccc(Cn2c(SCC(=O)N/N=C/c3ccccc3OCC(=O)O)nc3ccccc32)cc1,1.95 (inactive)
3,Cn1c(=O)c2c(nc(NCc3ccccc3)n2CC(N)=O)n(C)c1=O,0.178 (inactive)
4,O=C(CN1C(=O)/C(=C/c2ccccc2F)Sc2ccccc21)NCc1cccnc1,-1.86 (inactive)
5,Cc1csc(=Nc2ccccc2)n1CCO,0.00145 (inactive)
6,COc1ccc2[nH]c(C(=O)Nc3ccccc3Cl)cc2c1,0.0923 (inactive)
7,CNC(=O)c1csc(Cc2c(Cl)sc3ccc(Cl)cc23)n1,-0.799 (inactive)
8,CC(=O)NC(=S)Nc1ccc(NC(=O)c2cccnc2)cc1,1.03 (inactive)
9,Cc1nc2cc(NC(=O)Nc3cccc(F)c3)ccc2n1C,0.703 (inactive)
10,O=C(CNCc1cccs1)Nc1cc(S(=O)(=O)N2CCCC2)ccc1Cl,-3.68 (active)
11,COc1cc(/C=C2/C(=O)NN(c3ccc(F)cc3)C2=O)cc([N+](=O)[O-])c1O,-2.31 (inactive)
12,Cc1ccc(/C=N/NC(=O)CN2CCN(Cc3ccccc3)CC2)s1,0.187 (inactive)
13,c1ccc2c(CSCc3nc4ccccc4[nH]3)cccc2c1,-2.07 (inactive)
14,Cc1cccc(NC(=O)NC(=S)NC(=O)c2ccccc2)c1,16.4 (active)
15,COC(=O)c1sccc1NC(=O)c1csc2c1CCCC2,-0.108 (inactive)
16,O=C(Nc1cc(Cl)cc(Cl)c1)C(NCCCO)c1ccccc1 (stereo not drawn),-0.607 (inactive)
17,N#CCc1ccc(OC(=O)c2cccnc2)cc1,0.815 (inactive)
18,O=C(Nc1ccncc1)c1cc2ccccc2o1,2.22 (inactive)
19,CC(C)(C)NC(=O)NC(=O)COC(=O)Cc1ccc(Cl)cc1Cl,0.383 (inactive)
20,CC(=O)c1cccc(S(=O)(=O)N2CCC(n3nnc4cc(F)ccc43)CC2)c1,-0.212 (inactive)
21,S=c1[nH]nc2c3c4c(sc3ncn12)CCCC4,6.7 (active)
22,CC(=O)Nc1ccc(C(=O)/C=C/c2ccc[nH]2)cc1,0.0206 (inactive)
23,C/C(=N\NC(=O)C(N)=O)c1ccc2c(c1)OCCO2,0.474 (inactive)
24,COC(=O)c1ccccc1NC(=S)NC(=O)c1ccccc1F,4.93 (inactive)
25,Cc1ccc(S(=O)(=O)N(CC(=O)N2CCc3ccccc3C2)c2cccc(Cl)c2)cc1,-1.52 (inactive)

row,Structure (SMILES),B-score of Tl+ flux slope (higher = more flux/activation; lower = inhibition)
1,Cc1cccc(N=Nc2c(C)[nH]n(-c3ccccc3)c2=O)c1,0.0317 (inactive)
2,CCOC(=O)C1CCN(c2c(Nc3cc(C)cc(C)c3)c(=O)c2=O)CC1,0.776 (inactive)
3,COC(=O)C1=C(C)NC(=O)/C1=C/c1ccc(CNS(=O)(=O)c2ccc(C)cc2)o1,-0.17 (inactive)
4,CCCc1ccc(C(=O)[C@@H]2[C@@H](C(C)=O)N3c4ccc(F)cc4C=C[C@@H]3[C@@]23C(=O)Nc2ccccc23)cc1,0.383 (inactive)
5,O=C(COc1ccccc1[N+](=O)[O-])N/N=C/c1ccc[nH]1,1.37 (inactive)
6,Cc1ccc(OC(=O)c2cc3ccccc3o2)cc1,0.278 (inactive)
7,Cc1ccc(C)c(SCc2nc3sc(C(=O)O)c(C)c3c(=O)[nH]2)c1,0.00809 (inactive)
8,Cc1nc(Cl)c(C#N)c2c1CCCC2,-1.49 (inactive)
9,COc1cc2c(cc1/C=C1/NC(=O)N(c3ccccc3)C1=O)OCO2,0.747 (inactive)
10,Cc1oc2nc(SCC(=O)Nc3ccc(S(N)(=O)=O)cc3)nc(NC(=O)c3ccccc3)c2c1C,6.29 (active)
11,COc1ccc(NC(=O)CCN2C(=O)/C(=C/c3ccc4c(c3)OCO4)SC2=S)cc1,-1.33 (inactive)
12,Cc1ccccc1-c1nc(CS(=O)(=O)CC(=O)N2CCc3ccccc3C2)c(C)o1,-3.98 (active)
13,CC(=O)N/C(=C\c1ccc(F)cc1)C(=O)NC(Cc1ccccc1)C(=O)O (stereo not drawn),0.0184 (inactive)
14,COC(=O)c1cccnc1NC(=S)NC(C)C,37.7 (active)
15,O=C(c1ccc(F)cc1)N1CCC(n2nnc3ccccc32)CC1,1.38 (inactive)
16,COCCCn1c(-c2cccs2)nc2nc3ccccc3nc21,0.0602 (inactive)
17,CCCCC(CC)CNC(=O)C(=O)C1C(=O)Nc2ccccc21 (stereo not drawn),8.5 (active)
18,O=[N+]([O-])C(=c1ccc2c(c1)N1C3=C(CCCC3)CC3CCCCC31N=2)[N+](=O)[O-] (stereo not drawn),-0.0507 (inactive)
19,Oc1ccc(N=Nc2nccs2)c(O)c1,0.824 (inactive)
20,COc1ccc(-n2cnnc2SCC(=O)Nc2cccc([N+](=O)[O-])c2)cc1,0.774 (inactive)
21,COC(=O)c1cc2c(N)c(C(=O)c3ccc(Cl)cc3)sc2nc1C(OC)OC,0.11 (inactive)
22,CC(NC(=O)C(C)(C)C)C(c1cccs1)N1CCN(Cc2ccccc2)CC1 (stereo not drawn),0.428 (inactive)
23,Cn1c(CC2Sc3ccccc3NC2=O)nnc1SCC(=O)c1ccc(Cl)cc1 (stereo not drawn),-2.19 (inactive)
